# Experimental data published in the supplement of paper PMC4466140.
# What was measured:
# Test in all cases: SPOT peptide array binding signal intensity (averaged, normalized) (arbitrary units (background-subtracted, floor 0; scale differs between SH3 domains)); higher = stronger binding of the SH3 domain to the peptide
# AgAbp1 = molecular target: AgAbp1
# In short: (§1)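 Peptides were synthetic 15-mers on cellulose membranes, with every cysteine replaced by serine. They were incubated overnight at 4°C with GST-SH3 domains from four yeast species at 10 μg/ml in TBS-based blocking buffer. Binding signal, the replicate-averaged normalized and background-subtracted spot intensity, is in arbitrary units that differ between domains.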
# AgBbc1 = molecular target: AgBbc1
# In short: as §1
# AgBem1-D1 = molecular target: AgBem1-D1
# In short: as §1
# AgBzz1-D1 = molecular target: AgBzz1-D1
# In short: as §1
# AgBzz1-D2 = molecular target: AgBzz1-D2
# In short: as §1
# AgCyk3 = molecular target: AgCyk3
# In short: as §1
# AgFus1 = molecular target: AgFus1
# In short: as §1
# AgHof1 = molecular target: AgHof1
# In short: as §1
# AgHse1 = molecular target: AgHse1
# In short: as §1
# AgLsb1 = molecular target: AgLsb1
# In short: as §1
# AgLsb4 = molecular target: AgLsb4
# In short: as §1
# AgMyo5 = molecular target: AgMyo5
# In short: as §1
# AgNbp2 = molecular target: AgNbp2
# In short: as §1
# AgRvs167 = molecular target: AgRvs167
# In short: as §1
# AgSho1 = molecular target: AgSho1
# In short: as §1
# AgSla1-D1-D2 = molecular target: AgSla1-D1-D2
# In short: as §1
# AgSla1-D3 = molecular target: AgSla1-D3
# In short: as §1
# CaAbp1-D1 = molecular target: CaAbp1-D1
# In short: as §1
# CaAbp1-D2 = molecular target: CaAbp1-D2
# In short: as §1
# CaBbc1 = molecular target: CaBbc1
# In short: as §1
# CaBem1-D1 = molecular target: CaBem1-D1
# In short: as §1
# CaBzz1-D1 = molecular target: CaBzz1-D1
# In short: as §1
# CaBzz1-D2 = molecular target: CaBzz1-D2
# In short: as §1
# CaCyk3 = molecular target: CaCyk3
# In short: as §1
# CaFus1 = molecular target: CaFus1
# In short: as §1
# CaHof1 = molecular target: CaHof1
# In short: as §1
# CaHse1 = molecular target: CaHse1
# In short: as §1
# CaLsb1 = molecular target: CaLsb1
# In short: as §1
# CaLsb4 = molecular target: CaLsb4
# In short: as §1
# CaMyo5 = molecular target: CaMyo5
# In short: as §1
# CaNbp2 = molecular target: CaNbp2
# In short: as §1
# CaRvs167 = molecular target: CaRvs167
# In short: as §1
# CaRvs167-3 = molecular target: CaRvs167-3
# In short: as §1
# CaSho1 = molecular target: CaSho1
# In short: as §1
# CaSla1-D1-D2 = molecular target: CaSla1-D1-D2
# In short: as §1
# CaSla1-D3 = molecular target: CaSla1-D3
# In short: as §1
# ScAbp1 = molecular target: ScAbp1
# In short: as §1
# ScBbc1 = molecular target: ScBbc1
# In short: as §1
# ScBem1-D1 = molecular target: ScBem1-D1
# In short: as §1
# ScBzz1-D1 = molecular target: ScBzz1-D1
# In short: as §1
# ScBzz1-D2 = molecular target: ScBzz1-D2
# In short: as §1
# ScCyk3 = molecular target: ScCyk3
# In short: as §1
# ScFus1 = molecular target: ScFus1
# In short: as §1
# ScHof1 = molecular target: ScHof1
# In short: as §1
# ScHse1 = molecular target: ScHse1
# In short: as §1
# ScLsb1 = molecular target: ScLsb1
# In short: as §1
# ScLsb2 = molecular target: ScLsb2
# In short: as §1
# ScLsb3 = molecular target: ScLsb3
# In short: as §1
# ScLsb4 = molecular target: ScLsb4
# In short: as §1
# ScMyo3 = molecular target: ScMyo3
# In short: as §1
# ScMyo5 = molecular target: ScMyo5
# In short: as §1
# ScNbp2 = molecular target: ScNbp2
# In short: as §1
# ScPex13 = molecular target: ScPex13
# In short: as §1
# ScRvs167 = molecular target: ScRvs167
# In short: as §1
# ScSho1 = molecular target: ScSho1
# In short: as §1
# ScSla1-D1-D2 = molecular target: ScSla1-D1-D2
# In short: as §1
# ScSla1-D3 = molecular target: ScSla1-D3
# In short: as §1
# SpAbp1-D1 = molecular target: SpAbp1-D1
# In short: as §1
# SpBbc1 = molecular target: SpBbc1
# In short: as §1
# SpBzz1-D1 = molecular target: SpBzz1-D1
# In short: as §1
# SpBzz1-D2 = molecular target: SpBzz1-D2
# In short: as §1
# SpCyk3 = molecular target: SpCyk3
# In short: as §1
# SpHof1 = molecular target: SpHof1
# In short: as §1
# SpHof1-2 = molecular target: SpHof1-2
# In short: as §1
# SpHof1-3 = molecular target: SpHof1-3
# In short: as §1
# SpHse1 = molecular target: SpHse1
# In short: as §1
# SpLsb1 = molecular target: SpLsb1
# In short: as §1
# SpLsb4 = molecular target: SpLsb4
# In short: as §1
# SpMyo1 = molecular target: SpMyo1
# In short: as §1
# SpNbp2 = molecular target: SpNbp2
# In short: as §1
# SpPex13 = molecular target: SpPex13
# In short: as §1
# SpRvs167 = molecular target: SpRvs167
# In short: as §1
# SpSla1-D1-D2 = molecular target: SpSla1-D1-D2
# In short: as §1
# SpSla1-D3 = molecular target: SpSla1-D3
# In short: as §1
binder,measurement,setting,value
TKFRISLGLPVGAIM,SPOT peptide array binding signal intensity,AgAbp1,4
same,SPOT peptide array binding signal intensity,AgBbc1,108
same,SPOT peptide array binding signal intensity,AgBem1-D1,429
same,SPOT peptide array binding signal intensity,AgBzz1-D1,100
same,SPOT peptide array binding signal intensity,AgBzz1-D2,109
same,SPOT peptide array binding signal intensity,AgCyk3,66
same,SPOT peptide array binding signal intensity,AgFus1,1490
same,SPOT peptide array binding signal intensity,AgHof1,91.5
same,SPOT peptide array binding signal intensity,AgHse1,911
same,SPOT peptide array binding signal intensity,AgLsb1,28
same,SPOT peptide array binding signal intensity,AgLsb4,513
same,SPOT peptide array binding signal intensity,AgMyo5,3.75
same,SPOT peptide array binding signal intensity,AgNbp2,422
same,SPOT peptide array binding signal intensity,AgRvs167,21.3
same,SPOT peptide array binding signal intensity,AgSho1,548
same,SPOT peptide array binding signal intensity,AgSla1-D1-D2,176
same,SPOT peptide array binding signal intensity,AgSla1-D3,12
same,SPOT peptide array binding signal intensity,CaAbp1-D1,112
same,SPOT peptide array binding signal intensity,CaAbp1-D2,134
same,SPOT peptide array binding signal intensity,CaBbc1,225
same,SPOT peptide array binding signal intensity,CaBem1-D1,199
same,SPOT peptide array binding signal intensity,CaBzz1-D1,592
same,SPOT peptide array binding signal intensity,CaBzz1-D2,334
same,SPOT peptide array binding signal intensity,CaCyk3,162
same,SPOT peptide array binding signal intensity,CaFus1,4760
same,SPOT peptide array binding signal intensity,CaHof1,1.25
same,SPOT peptide array binding signal intensity,CaHse1,193
same,SPOT peptide array binding signal intensity,CaLsb1,31
same,SPOT peptide array binding signal intensity,CaLsb4,280
same,SPOT peptide array binding signal intensity,CaMyo5,69.2
same,SPOT peptide array binding signal intensity,CaNbp2,498
same,SPOT peptide array binding signal intensity,CaRvs167,245
same,SPOT peptide array binding signal intensity,CaRvs167-3,2240
same,SPOT peptide array binding signal intensity,CaSho1,1360
same,SPOT peptide array binding signal intensity,CaSla1-D1-D2,126
same,SPOT peptide array binding signal intensity,CaSla1-D3,602
same,SPOT peptide array binding signal intensity,ScAbp1,13
same,SPOT peptide array binding signal intensity,ScBbc1,17
same,SPOT peptide array binding signal intensity,ScBem1-D1,66
same,SPOT peptide array binding signal intensity,ScBzz1-D1,95
same,SPOT peptide array binding signal intensity,ScBzz1-D2,392
same,SPOT peptide array binding signal intensity,ScCyk3,292
same,SPOT peptide array binding signal intensity,ScFus1,2830
same,SPOT peptide array binding signal intensity,ScHof1,2.5
same,SPOT peptide array binding signal intensity,ScHse1,1460
same,SPOT peptide array binding signal intensity,ScLsb1,19.8
same,SPOT peptide array binding signal intensity,ScLsb2,30
same,SPOT peptide array binding signal intensity,ScLsb3,329
same,SPOT peptide array binding signal intensity,ScLsb4,72
same,SPOT peptide array binding signal intensity,ScMyo3,4
same,SPOT peptide array binding signal intensity,ScMyo5,12
same,SPOT peptide array binding signal intensity,ScNbp2,702
same,SPOT peptide array binding signal intensity,ScPex13,65.5
same,SPOT peptide array binding signal intensity,ScRvs167,80.7
same,SPOT peptide array binding signal intensity,ScSho1,2880
same,SPOT peptide array binding signal intensity,ScSla1-D1-D2,333
same,SPOT peptide array binding signal intensity,ScSla1-D3,122
same,SPOT peptide array binding signal intensity,SpAbp1-D1,68
same,SPOT peptide array binding signal intensity,SpBbc1,55
same,SPOT peptide array binding signal intensity,SpBzz1-D1,537
same,SPOT peptide array binding signal intensity,SpBzz1-D2,5
same,SPOT peptide array binding signal intensity,SpCyk3,55
same,SPOT peptide array binding signal intensity,SpHof1,183
same,SPOT peptide array binding signal intensity,SpHof1-2,78.2
same,SPOT peptide array binding signal intensity,SpHof1-3,760
same,SPOT peptide array binding signal intensity,SpHse1,664
same,SPOT peptide array binding signal intensity,SpLsb1,35.5
same,SPOT peptide array binding signal intensity,SpLsb4,100
same,SPOT peptide array binding signal intensity,SpMyo1,20.5
same,SPOT peptide array binding signal intensity,SpNbp2,1390
same,SPOT peptide array binding signal intensity,SpPex13,239
same,SPOT peptide array binding signal intensity,SpRvs167,39.2
same,SPOT peptide array binding signal intensity,SpSla1-D1-D2,6
same,SPOT peptide array binding signal intensity,SpSla1-D3,51.5
LTRRFPFLFPFDTRM,SPOT peptide array binding signal intensity,AgAbp1,4
same,SPOT peptide array binding signal intensity,AgBbc1,≤ 0
same,SPOT peptide array binding signal intensity,AgBem1-D1,47
same,SPOT peptide array binding signal intensity,AgBzz1-D1,13
same,SPOT peptide array binding signal intensity,AgBzz1-D2,27
same,SPOT peptide array binding signal intensity,AgCyk3,1
same,SPOT peptide array binding signal intensity,AgFus1,198
same,SPOT peptide array binding signal intensity,AgHof1,43.5
same,SPOT peptide array binding signal intensity,AgHse1,1430
same,SPOT peptide array binding signal intensity,AgLsb1,1.75
same,SPOT peptide array binding signal intensity,AgLsb4,18
same,SPOT peptide array binding signal intensity,AgMyo5,1.5
same,SPOT peptide array binding signal intensity,AgNbp2,36
same,SPOT peptide array binding signal intensity,AgRvs167,3.33
same,SPOT peptide array binding signal intensity,AgSho1,21
same,SPOT peptide array binding signal intensity,AgSla1-D1-D2,25.5
same,SPOT peptide array binding signal intensity,AgSla1-D3,4
same,SPOT peptide array binding signal intensity,CaAbp1-D1,573
same,SPOT peptide array binding signal intensity,CaAbp1-D2,155
same,SPOT peptide array binding signal intensity,CaBbc1,3.25
same,SPOT peptide array binding signal intensity,CaBem1-D1,7
same,SPOT peptide array binding signal intensity,CaBzz1-D1,40
same,SPOT peptide array binding signal intensity,CaBzz1-D2,12.5
same,SPOT peptide array binding signal intensity,CaCyk3,8
same,SPOT peptide array binding signal intensity,CaFus1,1040
same,SPOT peptide array binding signal intensity,CaHof1,0.5
same,SPOT peptide array binding signal intensity,CaHse1,83.5
same,SPOT peptide array binding signal intensity,CaLsb1,≤ 0
same,SPOT peptide array binding signal intensity,CaLsb4,9.5
same,SPOT peptide array binding signal intensity,CaMyo5,13.8
same,SPOT peptide array binding signal intensity,CaNbp2,249
same,SPOT peptide array binding signal intensity,CaRvs167,10.2
same,SPOT peptide array binding signal intensity,CaRvs167-3,43.2
same,SPOT peptide array binding signal intensity,CaSho1,892
same,SPOT peptide array binding signal intensity,CaSla1-D1-D2,30.5
same,SPOT peptide array binding signal intensity,CaSla1-D3,20
same,SPOT peptide array binding signal intensity,ScAbp1,39
same,SPOT peptide array binding signal intensity,ScBbc1,0.5
same,SPOT peptide array binding signal intensity,ScBem1-D1,14
same,SPOT peptide array binding signal intensity,ScBzz1-D1,10
same,SPOT peptide array binding signal intensity,ScBzz1-D2,10
same,SPOT peptide array binding signal intensity,ScCyk3,374
same,SPOT peptide array binding signal intensity,ScFus1,289
same,SPOT peptide array binding signal intensity,ScHof1,0.5
same,SPOT peptide array binding signal intensity,ScHse1,1600
same,SPOT peptide array binding signal intensity,ScLsb1,≤ 0
same,SPOT peptide array binding signal intensity,ScLsb2,≤ 0
same,SPOT peptide array binding signal intensity,ScLsb3,27.5
same,SPOT peptide array binding signal intensity,ScLsb4,≤ 0
same,SPOT peptide array binding signal intensity,ScMyo3,2.5
same,SPOT peptide array binding signal intensity,ScMyo5,1.5
same,SPOT peptide array binding signal intensity,ScNbp2,128
same,SPOT peptide array binding signal intensity,ScPex13,≤ 0
same,SPOT peptide array binding signal intensity,ScRvs167,14.3
same,SPOT peptide array binding signal intensity,ScSho1,335
same,SPOT peptide array binding signal intensity,ScSla1-D1-D2,7
same,SPOT peptide array binding signal intensity,ScSla1-D3,7.5
same,SPOT peptide array binding signal intensity,SpAbp1-D1,195
same,SPOT peptide array binding signal intensity,SpBbc1,≤ 0
same,SPOT peptide array binding signal intensity,SpBzz1-D1,53.5
